Source: PubChem (several laboratories)
Sampled rows, rich in hits. Any-hit rate of the full collection: about 4%.
GDH-TPI counter-1: counter-screen for M. tuberculosis FBA inhibitors: GDH-TPI coupled enzymes; GDH-TPI coupled enzyme counterscreen, NADH absorbance; AID 588335; inhibition, % at 4.8 µM; actives 1.2% (n = 360,000); in the data active means inhibition above about 30%;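 further: 0% = DMSO wells and 100% = wells lacking the enzyme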
Rv3671c inh: inhibitors of M. tuberculosis serine protease Rv3671c | AID 2606 | P9WHR9 | actives 0.048% (n = 320,000) | inhibition, % at 5.96 µM; in the data active means inhibition above about 38%;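 further: extracellular domain of Rv3671c used as enzyme; 0% = enzyme with DMSO and 100% = no enzyme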
Target sequence (P9WHR9 whole entry, looked up, the tested form may be a part): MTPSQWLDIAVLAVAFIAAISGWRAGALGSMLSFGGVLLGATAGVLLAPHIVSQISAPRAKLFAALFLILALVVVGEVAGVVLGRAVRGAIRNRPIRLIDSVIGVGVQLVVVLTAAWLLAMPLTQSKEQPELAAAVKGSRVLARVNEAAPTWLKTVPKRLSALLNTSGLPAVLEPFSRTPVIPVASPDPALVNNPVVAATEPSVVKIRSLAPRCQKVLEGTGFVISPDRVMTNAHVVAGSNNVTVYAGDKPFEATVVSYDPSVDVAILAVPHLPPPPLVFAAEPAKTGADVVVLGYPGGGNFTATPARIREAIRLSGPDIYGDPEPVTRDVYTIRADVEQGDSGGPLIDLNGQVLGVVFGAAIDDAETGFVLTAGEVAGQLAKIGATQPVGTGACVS
Mtb betalactam: beta-lactam sensitization of Mtb H37Rv; M. tuberculosis H37Rv growth with meropenem, percent inhibition; inhibition, % at 25 µM; actives 0.27% (n = 330,000); call rule not given here;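 further: growth measured after seven days incubation then overnight dye step; 0% = bacteria only wells and 100% = bacteria with antibiotic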
FBA Mtb inh: inhibits M. tuberculosis FBA enzyme. P9WQA3. purified M. tuberculosis FBA, fluorescence read-out. inhibition, % at 1 µM. actives 2.3% (n = 360,000);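 further: 0% = vehicle and 100% = reference inhibitor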
UGM FP inh: inhibitors of M. tuberculosis UDP-galactopyranose mutase | purified UGM, fluorescence polarization probe displacement | actives 0.06% (n = 320,000) | P9WIQ1 | inhibition, % at 10 µM | AID 504406; in the data active means inhibition above about 10%, passing the limit was not always enough
RecA intein inh: Mtb RecA intein splicing inhibition | P9WHJ3 | cell-free RecA intein splicing, fluorescence | inhibition, % (concentration not given with the values) | actives 0.75% (n = 290,000) | AID 2221; in the data active means inhibition above about 30%;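 further: 0% = vehicle wells and 100% = reference inhibitor control wells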
Mtb FBA confirm: Mtb FBA inhibition, confirmed; shares compounds with FBA Mtb inh; purified M. tuberculosis FBA, fluorescence read-out; inhibition, % at 1 µM; actives 78% (n = 5,600);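 further: 0% = vehicle wells and 100% = reference inhibitor wells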
GDH-TPI counter-2: inhibits GDH-TPI coupling enzymes, flagging Mtb FBA hits; AID 652141; shares compounds with FBA Mtb inh; GDH-TPI coupled enzyme counterscreen, fluorescence; inhibition, % at 1 µM; actives 81% (n = 5,600); in the data active means inhibition above about 10%
GDH-TPI dose: counter-screen for M. tuberculosis FBA inhibitors: GDH-TPI dose response; IC50, µM; actives 79% (n = 170); shares compounds with FBA Mtb inh; GDH-TPI coupled enzyme assay, fluorescence, artifact counterscreen; call rule not given here
* hit, by the source's call; ? = inconclusive; . = no result given; + = active, no number. Unless noted, no stated cut-off is given here; in the data, active means inhibition above about 27%; inactive means the rest.

SMILES	GDH-TPI counter-1	Rv3671c inh	Mtb betalactam	FBA Mtb inh	UGM FP inh	RecA intein inh	Mtb FBA confirm	GDH-TPI counter-2	others
CN(CC(=O)Nc1cccc(F)c1)C(=O)c1cc(=O)[nH]c2ccccc12	11	0	5	9	0	.	.	.
O=C(Cn1cc(-c2ccccn2)nn1)NS(=O)(=O)c1cccc(OC(F)F)c1	6	.	.	1	.	.	.	.
N#Cc1ccc(-c2cccs2)nc1SCc1cccnc1	-2	-2	41	34*	1	2	12	-5
N=c1c(C(=O)NC2CCCCC2)cc2c(=O)n3ccccc3nc2n1CCc1ccccc1	-5	4	5	47*	2	-97	5	4
O=c1cc(/C=C/c2c(F)cccc2Cl)[nH]c2ccccc12	14	-51	74	45*	-1	-13	53*	33*
N#Cc1nc(-c2ccc(F)cc2)oc1NCCN1CCOCC1	16	4	-4	46*	0	2	81*	62*
C[C@]12c3[nH]c4cc(-c5ccco5)ccc4c3CCN1C(=O)[C@@H](CC(=O)NCCN1CCOCC1)C[C@@H]2C(=O)N1CCOCC1	11	.	.	46*	.	.	+	+
Cc1cc2nnc(SC(C)C)n2c2ccccc12	15	-3	-1	28*	3	0	130*	103*
COc1ccccc1N1CC(O)=C(c2nc3ccccc3c(=O)[nH]2)C1=N	22	-9	-3	38*	0	1	146*	111*
CCOC(=O)N1CCN(C(=O)c2cccn3c(=O)c4sccc4nc23)CC1	53*	0	-7	66*	0	.	9	-6
COc1cccc(/C=C2\SC(=S)N(CCC(=O)N3CCCCC3CCO)C2=O)c1 (stereo not drawn)	21	-11	34	-4	-1	2	.	.
CC1(C(=O)NS(=O)(=O)c2cccc(F)c2)CCN1C(=O)Cc1ccc(-c2ccccc2)cc1 (stereo not drawn)	10	.	.	-2	.	.	.	.
CCOC(=O)C1=CC[C@H]2c3c(c4ccc(OC)cc4n3C)C(=O)C1N2S(=O)(=O)c1ccc(C)cc1	18	9	0	4	1	.	.	.
O=C(O)c1cc(Cl)nc2ccccc12	-14	1	4	-4	2	1	.	.
N=C1C(c2nc3ccccc3c(=O)[nH]2)=C(O)CN1CCO	1	0	0	17	-1	-2	.	.
Cc1cc(=O)oc2c(C)c(OC(C)C(=O)N3CC[C@@]4(O)CCCC[C@H]4C3)ccc12 (stereo partly drawn)	18	1	-6	24	3	3	.	.
C=CCNC(=O)/C(=C\c1ccco1)NC(=O)c1ccco1	14	1	1	59*	1	-5	81*	72*
COc1cccc(/C=N/NC(=S)Nc2cccnc2)c1	7	-5	8	2	-1	.	.	.
COc1ccc(NC(=O)C(c2ccc(C)cc2)N(C)C(=O)Cc2cccs2)cc1 (stereo not drawn)	-3	1	11	-1	1	3	.	.
O=C(NC1CCCCC1)c1cc(Cl)nc2ccccc12	9	2	-3	-2	0	1	.	.
O=C(O)c1cc(Cl)c2ccccc2c1O	2	1	-7	40*	0	2	50*	44*
Cc1ccc(C)c(-n2c(SCC(=O)N3CCCC3)nnc2-c2ccccn2)c1	-5	4	-8	3	-1	1	.	.
Cc1ccc(NC(=O)CCOc2ccccc2)c(C)c1	3	.	14	-3	3	1	.	.
Nc1c(C(=O)NCc2ccco2)c2nc3ccccc3nc2n1CCc1ccccc1	8	.	.	72*	.	-118	87*	72*
Cc1ccc2oc(-c3ccc(NC(=O)CC(C)C)cc3)nc2c1	16	-4	-8	30*	0	-2	39*	36*
SMILES	GDH-TPI counter-1	Rv3671c inh	Mtb betalactam	FBA Mtb inh	UGM FP inh	RecA intein inh	Mtb FBA confirm	GDH-TPI counter-2	others
OCCNc1c2ccccc2nc2ccccc12	-4	-1	2	60*	1	-62	62*	34*
CCC(C(=O)N1CCN(Cc2ccc3c(c2)OCO3)CC1)n1c(=O)[nH]c2ccccc2c1=O (stereo not drawn)	7	-11	-9	33*	-1	-3	124*	109*
Cc1cc(N/C=C\c2nnnn2-c2ccc(F)cc2)no1	9	-5	8	1	-1	-1	.	.
CCCn1nnc2c(=O)oc3ccccc3c21	4	-6	50	-2	0	1	.	.
CCOC(=O)c1[nH]c2ccc(OC)cc2c1NC(C)=O	8	3	8	34*	-1	0	5	-2
CN(C)c1ccc(/C=C/c2nc3ccccc3c(=O)n2-c2ccc(C(=O)O)cc2)cc1	20	-13	1	-8	-16	-8	.	.
O=C(NCc1ccco1)c1ccc2ccccc2n1	-2	0	1	0	0	-1	.	.
COc1ccc(-c2nc(C#N)c(NCc3cccnc3)o2)cc1OC	14	-3	3	30*	-1	-2	53*	39*
COc1ccc(CCNC(=O)c2ccc3c(c2)N(Cc2ccc(F)cc2)CCS3)cc1OC	4	-14	2	72*	-1	13	55*	33*
CC(NC(=O)c1ccccc1O)c1ccccc1 (stereo not drawn)	5	4	15	41*	1	3	156*	122*
CC(=O)Oc1ccc2c(=O)oc(-c3ccccc3)nc2c1	3	-7	2	3	1	5	.	.
Cc1ccc(S(=O)(=O)CC(O)COc2ccc(C#N)cc2)cc1 (stereo not drawn)	-3	0	-5	-2	-2	-1	.	.
O=C(N/N=C/C(Br)=C\c1ccccc1)c1n[nH]c2c1CCC2	24	-7	?	1	2	4	.	.
CC(=O)NC(C)(c1ccccc1)c1nc(-c2cccc3cccnc23)cs1 (stereo not drawn)	6	.	.	5	.	.	.	.
O=C(CC(C(=O)N1CCc2ccccc21)n1ccnc1)NCc1cccnc1 (stereo not drawn)	0	-1	10	3	1	-1	.	.
Cc1cc(C)cc(N(CC(=O)Nc2ccc(-c3nc4ccc(C)cc4s3)cc2)S(C)(=O)=O)c1	18	-35	7	24	-2	-2	.	.
